Common to all, as to conditions: modulator concentration 10 µM
Assay [1] deals with RAW-Dual (murine macrophage reporter line). In words: NF-kB reporter (SEAP) activity fold change vs agonist alone; higher = enhanced NF-kB activity. A digest of the protocol: (§1)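 RAW-Dual murine macrophage reporter cells were seeded at 50 000 per well in 384-well plates and pre-incubated 1 hour at 37 °C with compound pin-transferred to 10 μM final. After 1 hour, a PRR agonist was added and cells incubated overnight. Supernatant NF-κB (SEAP, QUANTI-Blue, 620 nm absorbance) and IRF (Lucia luciferase, QUANTI-Luc, luminescence) signals were divided by the mean agonist-only control on the same plate to give fold change. Two replicate plates were averaged, with errors by propagation.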

The test system is the same in assay [2]. Put plainly: IRF reporter (Lucia luciferase) activity fold change vs agonist alone; higher = enhanced IRF activity. A digest of the protocol:
as §1

The test system is the same in assay [3]. Put plainly: viability score (confluency relative to resting cells, overnight) (fraction); higher = more viable, active = viable (0.7 or more). A digest of the protocol: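 Compound was added at a final 10 μM to RAW-Dual macrophages in 384-well plates and left overnight. Confluency was imaged with IncuCyte, and two masks were generated in IncuCyte software over all imaged wells. Each viability score is confluency relative to resting cells, and a compound met the cutoff only when both masks were above 70% of resting cells.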

[4] abbreviates: agonist: CpG ODN 1826 0.5 ug/mL.

The structures appear in SMILES notation. ± gives the standard deviation.

Turning to `O=C(NCCN1CCOCC1)c1ccc(Cl)nc1`, the NF-kB reporter in assay [1] (setting [4]) is 0.917 ± 0.17; in assay [1] (agonist: LPS 0.1 ug/mL), 1.15 ± 0.13; in assay [1] (agonist: MPLA […]), 0.995 ± 0.1. The IRF reporter in assay [2] (agonist: 3'3'-cGAMP 10 ug/mL) was 0.987 ± 0.026; in assay [2] (agonist: LPS 0.1 ug/mL), 1.12 ± 0.21; in assay [2] (agonist: MPLA […]), 1.09 ± 0.13. Also, the viability score in assay [3] was 0.972 (active).
On to `CC1=C(O)C(=O)C=C2C1=CC=C1C2(C)CCC2(C)C3CC(C)(C(=O)O)CCC3(C)CCC12C` (stereo not drawn), for which the NF-kB reporter stood at 0.062 ± 0.0049 in assay [1] (setting [4]), 0.048 ± 0.0035 in assay [1] (agonist: LPS 0.1 ug/mL) and 0.0885 ± 0.0089 in assay [1] (agonist: MPLA […]). Moreover, the IRF reporter in assay [2] (agonist: 3'3'-cGAMP 10 ug/mL) was 0.0157 ± 0.0014; in assay [2] (agonist: LPS 0.1 ug/mL), 0.116 ± 0.081; in assay [2] (agonist: MPLA […]), 0.071 ± 0.039. Moreover, the viability score in assay [3] is 0.381 (inactive).
`COc1ccccc1N1C(=O)C(=Cc2ccc(C)s2)C(=O)NC1=S`: the NF-kB reporter in assay [1] (setting [4]) was 1.07 ± 0.11; in assay [1] (agonist: LPS 0.1 ug/mL), 1.08 ± 0.093; in assay [1] (agonist: MPLA […]), 0.973 ± 0.084. Further, the IRF reporter in assay [2] (agonist: 3'3'-cGAMP 10 ug/mL) worked out at 0.953 ± 0.049; in assay [2] (agonist: LPS 0.1 ug/mL) it was 1.8 ± 0.28; in assay [2] (agonist: MPLA […]), 1.39 ± 0.14. Besides, in assay [3], the viability score was 0.992 (active).
Take `Cc1ccc(-c2nn(-c3ccccc3)cc2C=C2C(=O)NC(=O)NC2=O)o1`: the NF-kB reporter is 1 ± 0.094 in assay [1] (setting [4]), 1.07 ± 0.066 in assay [1] (agonist: LPS 0.1 ug/mL) and 1 ± 0.08 in assay [1] (agonist: MPLA […]). Further, the IRF reporter is 1.01 ± 0.037 in assay [2] (agonist: 3'3'-cGAMP 10 ug/mL), 1.42 ± 0.23 in assay [2] (agonist: LPS 0.1 ug/mL) and 1.16 ± 0.072 in assay [2] (agonist: MPLA […]). The viability score in assay [3] was 1.01 (active).
Regarding `C=C1C[C@@H]2[C@H](CC[C@]3(C)C(=O)CC[C@@H]23)[C@@]2(C)C=CC(=O)C=C12`, the NF-kB reporter is 0.843 ± 0.064 in assay [1] (setting [4]), 0.79 ± 0.091 in assay [1] (agonist: LPS 0.1 ug/mL) and 0.984 ± 0.033 in assay [1] (agonist: MPLA […]). In addition, the results for the IRF reporter in assay [2] (agonist: 3'3'-cGAMP 10 ug/mL), in assay [2] (agonist: LPS 0.1 ug/mL) and in assay [2] (agonist: MPLA […]) were 0.789 ± 0.051, 0.911 ± 0.095 and 0.908 ± 0.16, respectively. Further, the viability score in assay [3] was 0.987 (active).
As for `C#CCOc1ccc(C=C2C(=O)NC(=O)N(c3cc(OC)c(Cl)cc3OC)C2=O)cc1Cl`, the NF-kB reporter in assay [1] (setting [4]) is 1.1 ± 0.1; in assay [1] (agonist: LPS 0.1 ug/mL) it was 1 ± 0.059; in assay [1] (agonist: MPLA […]) it was 0.899 ± 0.056. For the same compound, the figures for the IRF reporter in assay [2] (agonist: 3'3'-cGAMP 10 ug/mL), in assay [2] (agonist: LPS 0.1 ug/mL) and in assay [2] (agonist: MPLA […]) were 0.952 ± 0.051, 1.15 ± 0.12 and 0.887 ± 0.055, respectively. The viability score in assay [3] was 1.01 (active).
For `COC(=O)C1C2C(=O)N(c3ccccc3)C(=O)C12c1ccc(Cl)cc1` (stereo not drawn), the NF-kB reporter is 1.1 ± 0.094 in assay [1] (setting [4]), 1.11 ± 0.09 in assay [1] (agonist: LPS 0.1 ug/mL) and 1.01 ± 0.037 in assay [1] (agonist: MPLA […]). Moreover, the IRF reporter was 1.01 ± 0.04 in assay [2] (agonist: 3'3'-cGAMP 10 ug/mL), 1.03 ± 0.055 in assay [2] (agonist: LPS 0.1 ug/mL) and 1.08 ± 0.11 in assay [2] (agonist: MPLA […]). The viability score in assay [3] was 1 (active).
On to `O=[N+]([O-])Nc1ccc(Br)cn1`, for which the NF-kB reporter in assay [1] (setting [4]) turned out to be 0.998 ± 0.09; in assay [1] (agonist: LPS 0.1 ug/mL), 0.98 ± 0.096; in assay [1] (agonist: MPLA […]) it was 0.983 ± 0.048. The IRF reporter in assay [2] (agonist: 3'3'-cGAMP 10 ug/mL) came to 0.961 ± 0.15; in assay [2] (agonist: LPS 0.1 ug/mL), 1.09 ± 0.064; in assay [2] (agonist: MPLA […]) it was 1.17 ± 0.095. In addition, the viability score in assay [3] was 0.997 (active).
`Cc1c(NN=C2C(=O)NC(=O)NC2=O)c(=O)n(-c2ccccc2)n1C`: the NF-kB reporter worked out at 1.02 ± 0.1 in assay [1] (setting [4]), 1.03 ± 0.086 in assay [1] (agonist: LPS 0.1 ug/mL) and 0.958 ± 0.042 in assay [1] (agonist: MPLA […]). In addition, the IRF reporter was 0.951 ± 0.13 in assay [2] (agonist: 3'3'-cGAMP 10 ug/mL), 1.08 ± 0.096 in assay [2] (agonist: LPS 0.1 ug/mL) and 0.932 ± 0.14 in assay [2] (agonist: MPLA […]). Also, in assay [3], the viability score is 0.999 (active).
Take `Nc1nc(N)nc(NC2CC2)n1`: the NF-kB reporter turned out to be 1.47 ± 0.063 in assay [1] (setting [4]), 1.15 ± 0.1 in assay [1] (agonist: LPS 0.1 ug/mL) and 1.67 ± 0.39 in assay [1] (agonist: MPLA […]). In addition, the IRF reporter in assay [2] (agonist: 3'3'-cGAMP 10 ug/mL) was 0.614 ± 0.064; in assay [2] (agonist: LPS 0.1 ug/mL), 0.992 ± 0.24; in assay [2] (agonist: MPLA […]), 0.892 ± 0.33. Further, the viability score in assay [3] is 0.987 (active).
Turning to `Cc1ccccc1N1C(=O)C(=Cc2ccc(-c3ccc(C(=O)O)c(Cl)c3)o2)C(=O)NC1=S`, the NF-kB reporter in assay [1] (setting [4]) was found to be 0.617 ± 0.049; in assay [1] (agonist: LPS 0.1 ug/mL), 1.05 ± 0.067; in assay [1] (agonist: MPLA […]), 0.9 ± 0.066. Moreover, the IRF reporter in assay [2] (agonist: 3'3'-cGAMP 10 ug/mL) came to 0.692 ± 0.017; in assay [2] (agonist: LPS 0.1 ug/mL), 1.24 ± 0.24; in assay [2] (agonist: MPLA […]), 0.964 ± 0.2. In addition, in assay [3], the viability score was 1.01 (active).
On to `COc1ccc(CNCCc2c[nH]c3ccccc23)cc1C`, for which the NF-kB reporter was 0.373 ± 0.058 in assay [1] (setting [4]), 0.574 ± 0.054 in assay [1] (agonist: LPS 0.1 ug/mL) and 1.22 ± 0.06 in assay [1] (agonist: MPLA […]). The IRF reporter was 0.782 ± 0.08 in assay [2] (agonist: 3'3'-cGAMP 10 ug/mL), 1.04 ± 0.052 in assay [2] (agonist: LPS 0.1 ug/mL) and 2.55 ± 0.19 in assay [2] (agonist: MPLA […]). Further, in assay [3], the viability score is 0.154 (inactive).
For the compound `CN1Cc2c(ccc3c2OCO3)C2C(O)Cc3cc4c(cc3C21)OCO4` (stereo not drawn), the NF-kB reporter was 1.75 ± 0.13 in assay [1] (setting [4]), 1.49 ± 0.12 in assay [1] (agonist: LPS 0.1 ug/mL) and 1.79 ± 0.19 in assay [1] (agonist: MPLA […]). Also, the values for the IRF reporter in assay [2] (agonist: 3'3'-cGAMP 10 ug/mL), in assay [2] (agonist: LPS 0.1 ug/mL) and in assay [2] (agonist: MPLA […]) were 0.269 ± 0.012, 1.64 ± 0.22 and 2 ± 0.38, respectively. For the same compound, the viability score in assay [3] is 0.883 (active).
Take `COc1ccc(CCNCc2cccc3ccccc23)cc1OC`: the NF-kB reporter in assay [1] (setting [4]) stood at 0.222 ± 0.016; in assay [1] (agonist: LPS 0.1 ug/mL), 0.82 ± 0.059; in assay [1] (agonist: MPLA […]), 0.867 ± 0.058. In addition, the IRF reporter in assay [2] (agonist: 3'3'-cGAMP 10 ug/mL) came to 0.872 ± 0.047; in assay [2] (agonist: LPS 0.1 ug/mL), 1.32 ± 0.093; in assay [2] (agonist: MPLA […]), 1.44 ± 0.14. For the same compound, the viability score in assay [3] was 0.947 (active).

(Values after the supplement of paper PMC10646978.)
